# DT40 TDP1 CPT = qHTS for Inhibitors of human tyrosyl-DNA phosphodiesterase 1 (TDP1): qHTS in cells in presence of CPT; chicken DT40 Tdp1-/-;hTDP1 cells + 20 nM CPT, ATP luminescence, 48 h; Potency, µM (doses to about 46.2 µM), without a hit: at the highest dose activity change, negative = growth inhibition, most hits filed as inhibitors; 420,000 compounds, 12% hits; AID 686979, 2013; note: potency is the fitted concentration of half-maximal effect; nearly all actives have a fitted effect of over 55% in size
#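 Cell growth measured by CellTiter-Glo luminescence after a minimum 48 h, 37 C compound exposure with 20 nM CPT in Tdp1-knockout DT40 cells stably expressing hTDP1, seeded 400/well; qHTS titration format.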
# TDP1 cell noCPT = qHTS for Inhibitors of human tyrosyl-DNA phosphodiesterase 1 (TDP1): qHTS in cells in absence of CPT; AID 686978, 2013; DT40 Tdp1-/- hTDP1 cells, no CPT, ATP luminescence, 48 h; Potency, µM (series often up to 46.2 µM), without a hit: at the top dose activity change, negative = growth inhibition, hits mostly inhibitors; 420,000 compounds, 15% hits; note: potency is the fitted concentration of half-maximal effect; nearly all actives have a fitted effect of over 55% in size
#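 Camptothecin absent (DMSO only). Human TDP1-complemented DT40 knockout cells, 400 cells/well, 37 °C for minimum 48 hr; ATP measured via CellTiter-Glo, 30 min dark incubation, luminescence.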
# IL-1B inflam inh = qHTS for Inhibitors of Inflammasome Signaling: IL-1-beta AlphaLISA Primary Screen. THP-1 LPS/ATP IL-1B secretion, AlphaLISA, 16 h; hits give low values. activity change, % at 57.5 µM. 360,000 compounds, 4.7% hits. AID 743279, 2014; in the data active = activity change below about -50%; inconclusive = mostly about -30% to -49%
#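 THP-1 cells pretreated 1 hr with compounds (up to 57.5 uM final), then stimulated with LPS (250 ng/mL final) plus ATP (1.25 mM final); secreted IL-1B measured by AlphaLISA after 16 hr, decreased signal indicating inhibition.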
# HT1080NT lethal = qHTS for induction of synthetic lethality in tumor cells producing 2HG: qHTS for the HT-1080-NT fibrosarcoma cell line; 360,000 compounds, 1.6% hits; HT-1080-NT fibrosarcoma viability, CellTiter-Glo ATP luminescence, 48 h; Potency, µM (top dose mostly 46.1 µM), inactives show at the top dose activity, negative = less viability, actives largely listed as cytotoxic;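 note: NT is the 2HG producing partner of a matched IDH1 knockdown line; potency is the fitted concentration of half-maximal effect; 0% = DMSO-treated cells and -100% = media-only wells without cells; nearly all actives have a fitted effect of over 55% in size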
#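 HT-1080-NT; 750 cells/well; 5% FBS RPMI; 48 h compound, 37 degrees C; CellTiter-Glo luminescence; curve fitting and curve-class assignment.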
# HT1080 IDH1KD tx = qHTS for induction of synthetic lethality in tumor cells producing 2HG: qHTS for the HT-1080-IDH1KD cell line. HT-1080 IDH1 knockdown viability, ATP luminescence, 48 h. Potency, µM (doses to about 46.1 µM), inactives show at the highest dose activity, negative = toxicity, most hits filed as cytotoxic. AID 686971, 2013. 360,000 compounds, 2% hits;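 note: potency is the fitted concentration of half-maximal effect; 0% = DMSO wells and -100% = cell-free medium wells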
#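 HT-1080-IDH1KD cells (IDH1 knocked down), 750/well in RPMI with 5% FBS, treated with compound 48 h at 37 degrees C. Viability by CellTiter-Glo luminescence, normalised to DMSO and no-cell wells; concentration-response curves classed.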
# ALOX12 inh = Primary qHTS assay for inhibitors of human arachidonate 12S-lipoxygenase (ALOX12): Round 2. Polyunsaturated fatty acid lipoxygenase ALOX12 (Homo sapiens), P18054. Potency, µM (doses to about 108 µM), inactives show at the top dose activity change, negative = inhibition, most hits filed as inhibitors. 580,000 compounds, 1.1% hits. purified 12hLO, xylenol orange hydroperoxide absorbance; note: potency is the fitted concentration of half-maximal effect
# Target sequence (P18054 whole entry, looked up): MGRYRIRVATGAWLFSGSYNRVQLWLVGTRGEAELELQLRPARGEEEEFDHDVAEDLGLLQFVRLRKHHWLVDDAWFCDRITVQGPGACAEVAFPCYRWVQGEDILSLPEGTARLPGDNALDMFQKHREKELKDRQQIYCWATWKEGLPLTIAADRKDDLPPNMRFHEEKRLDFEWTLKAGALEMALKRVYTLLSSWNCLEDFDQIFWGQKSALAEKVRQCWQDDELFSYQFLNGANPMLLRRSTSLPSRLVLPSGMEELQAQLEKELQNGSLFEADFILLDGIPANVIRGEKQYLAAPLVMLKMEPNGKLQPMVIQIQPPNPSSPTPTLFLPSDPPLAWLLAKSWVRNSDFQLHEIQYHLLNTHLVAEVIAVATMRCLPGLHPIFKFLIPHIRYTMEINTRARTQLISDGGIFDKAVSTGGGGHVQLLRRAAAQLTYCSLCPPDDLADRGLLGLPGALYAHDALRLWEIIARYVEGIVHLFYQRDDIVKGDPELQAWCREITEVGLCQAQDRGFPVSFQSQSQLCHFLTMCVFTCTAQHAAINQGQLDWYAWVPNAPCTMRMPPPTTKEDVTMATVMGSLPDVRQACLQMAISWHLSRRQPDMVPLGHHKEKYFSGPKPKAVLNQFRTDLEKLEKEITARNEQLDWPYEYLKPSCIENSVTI
#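 Purified human 12hLO at 150 nM in 25 mM Hepes, 0.01% Triton X-100, pH 7.0, preincubated 15 min at room temperature with compound. Reaction started with 40 uM arachidonic acid, 30 min at room temperature. Hydroperoxide measured by Fe-xylenol orange, 573/405 nm absorbance ratio.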
# Active calls of the source: *; i = inactive; ? = inconclusive; nt = not tested or not shown; ! = a repeat was not active; [ ] = dose if it differs, or a comment. Many of the other results were omitted from the sample, so hits are more common in it than they were. Unless noted, calls come from the whole dose curve; as a rule, active = well fitted curve in the direction sought with a large enough effect; inconclusive = small, poorly fitted or top-dose-only effect, or another doubt; inactive = no such curve, though single readings can be large; an effect the other way counts as inactive or inconclusive. Unless noted, % is set by controls: 0 for no effect and ±100 for the full control effect.
SMILES,DT40 TDP1 CPT,TDP1 cell noCPT,IL-1B inflam inh,HT1080NT lethal,HT1080 IDH1KD tx,ALOX12 inh
CCOc1ccc2[nH]cc(S(=O)(=O)c3ccc(Cl)cc3)c(=O)c2c1,9.2µM*,9.2µM*,2,-14%,-14%,-14%
Cc1[nH]c2ccccc2c1/C=C/c1ccnc2ccccc12,5.6µM*,2.8µM*,nt,nt,nt,nt
O=C(Nc1ccccc1Cl)c1ccccc1Cl,1%,-4%,-1,-5%,7%,8%[57.4 µM]
CCOc1ccc(NC(=O)Cn2nc3c(cc2=O)CN(C(C)=O)CC3)cc1,nt,nt,nt,nt,nt,26%
Nc1nnnn1/N=C/c1cccc(OCc2ccccc2Cl)c1,26µM*,?,25,-29%,-27%,0%
O=c1ccn(C2OC(COP(=O)(O)OP(=O)(O)OP(=O)(O)O)C(O)C2O)c(=O)[nH]1 (stereo unspecified),-9%,-10%,nt,nt,nt,nt
CN1C(=O)[C@@H]2C[C@@H](CN2Cc2ccc(F)c(F)c2)Oc2ccccc21,nt,nt,nt,nt,nt,1%[176 µM]
CCN1CCN(c2oc(-c3ccc(Cl)cc3)nc2C#N)CC1,nt,nt,nt,nt,nt,-5%
Cn1c(=O)c2c(nc(Br)n2CCc2ccccc2)n(C)c1=O,?,?,-2,-5%,1%[9.24 µM],0%
CCCCCC(=O)N(O)C1CC(=O)N(c2ccccc2)C1=O (stereo unspecified),3.3µM*,4.6µM*,-26,-18%,-24%,176%
Cc1ccc(S(=O)(=O)N2[C@@H](c3ccc(Cl)c(Cl)c3)C(C(=O)O)=C[C@H]2CC2CCCC2)cc1,-2%,-6%,16,1%,-2%,28µM*
CSC1=N/C(=C\c2ccccc2F)C(=O)S1,-29%,-4%,-20,-7%,-2%,0%
COc1ccc(N2CCN(C(=O)C3CCCN(S(=O)(=O)c4ccc(F)cc4)C3)CC2)cc1 (stereo unspecified),10µM*,8.2µM*,-13,-3%,-8%,-1%
CC(=O)Nc1cc(NC(C)=O)cc(-c2nc3ccccc3o2)c1,nt,nt,nt,nt,nt,1%
Cc1ccc(-c2csc3ncnc(N4CCN(c5ccccc5O)CC4)c23)cc1,?,15µM*,-61*,-8%,1%,-16%
COc1ccc2ccccc2c1/C=N/NC(=S)NCCN1CCOCC1,16µM*,-12%,-15,4%,-2%,-37%
CCCC(=O)Nc1ccc(C2C(=O)c3ccccc3C2=O)cc1,16µM*,?,-19,-9%,-1%,-4%
C/C(=C\c1ccc2c(c1)OCO2)C(=O)c1c(C)cc(C)[nH]c1=O,-21%,?,-23,0%,-6%,-4%
c1ccc(-c2nnc3ccc(N4CCCC4)nn23)cc1,-25%,?,-29,16%,0%,7%[57.4 µM]
CCC(CO)N(Cc1ccc(C)s1)C(=O)c1cn(CCN)nn1 (stereo unspecified),nt,nt,nt,nt,nt,23%
O=c1[nH]c(=O)n(C2OC(CO)C(O)C2O)cc1F (stereo unspecified),0.15µM*,0.037µM*,-13,10µM*,0.92µM*,nt
O=C(O)c1ccccc1C(=O)c1ccc2c(c1)N(Cc1ccc(Cl)c(Cl)c1)C(=O)CO2,-24%,?,-53*,-29%,-23%,?
C=C(C)Cn1c(N2CCC(C(N)=O)CC2)nc2c1c(=O)[nH]c(=O)n2C,nt,nt,nt,nt,nt,0%
O=C(COC(=O)CSc1ccc2ccccc2c1Br)NC1CC1,-2%,-20%,4,-13%,-26%,0%
Clc1ccc(N2CCN(Cc3nnc(-c4ccc5c(c4)OCO5)o3)CC2)cc1,?,18µM*,nt,nt,nt,-29%
SMILES,DT40 TDP1 CPT,TDP1 cell noCPT,IL-1B inflam inh,HT1080NT lethal,HT1080 IDH1KD tx,ALOX12 inh
CC(=O)c1ccc(S(=O)(=O)NCCC(=O)O)cc1,nt,nt,nt,nt,nt,-4%
O=C(CN1CCN(c2ccccn2)CC1)Nc1cccc(S(=O)(=O)N2CCCC2)c1,?,16µM*,2,-3%,-7%,-6%
CCOc1ccc(-c2ccc(C(=O)O)s2)cc1,nt,nt,nt,nt,nt,16%
Cn1c(CN2CCCCC2)nc2cc(NS(=O)(=O)c3ccc(Cl)cc3)ccc21,?,-22%,-16,-29%,-14%,-16%
Cc1noc([C@H]2CCN(C(=O)NCc3ccc(F)cc3)C[C@H]2NC(=O)C2CC2)n1,nt,nt,nt,nt,nt,-3%
Cc1ccc(Oc2nc(-c3cccnc3)nc3ccccc23)cc1,nt,nt,nt,nt,nt,43%
COc1cc2nc(Nc3cccc(C)c3)nc(N)c2cc1OC,12µM*,3.3µM*,nt,nt,nt,-24%
Cc1nc(-n2nc(C)c(CCC(C)C)c2C)sc1C(=O)Nc1cccc(Cl)c1C,0%,-13%,nt,nt,nt,-3%
COc1ccc(C2C(C(=O)N3CCN(C)CC3)c3ccccc3C(=O)N2C2CCCCC2)cc1 (stereo unspecified),-17%,-9%,4,-2%,4%,0%[57.4 µM]
NC(COCc1ccccc1)c1csc(Nc2ccc(C(=O)c3ccccc3)cc2)n1 (stereo unspecified),15µM*,?,-66*,18µM*,?,-26%
Cc1cccn2c(=O)c3cc(C(=O)NCC4CCCO4)c(=N)n(C4CCCCC4)c3nc12 (stereo unspecified),-19%,?,-17,-9%,-15%,?
CCOC(=O)c1c(C)oc2nc(C)nc(NCc3ccccc3OC)c12,12µM*,15µM*,nt,nt,nt,?
COc1ccc(Cc2nnc(SCC(=O)Nc3ccc(C)cc3C)[nH]c2=O)cc1,4%,?,12,-1%,-5%,-23%
CC1(c2ccccc2)N(Cc2ccc(O)cc2)C(=O)OC12CCN(C(=O)c1cnccn1)CC2 (stereo unspecified),nt,nt,nt,nt,nt,5%
CCN(CC)C(=O)C(NC(=O)c1ccc(F)cc1)C1CCN(C(=O)c2ccccc2F)CC1 (stereo unspecified),nt,nt,nt,nt,nt,27%
CCN(CC)c1ccc(C(=O)NN)cc1,28%,-3%,-52*,-19%,2%,-1%
Cc1ccc(-n2nc3c(N4CCC(C(=O)N5CCCCCC5)CC4)nnc(C)c3c2C)cc1,7.3µM*,5.8µM*,-9,-1%,-10%,nt
O=C(O)C/C(=C/c1ccccc1OC(F)F)c1nc2ccccc2s1,nt,nt,nt,nt,nt,6%

# Compound activity: PubChem, National Center for Advancing Translational Sciences (NCATS)
